# Among all 24,000 compounds or so, about 70 (0.3%) were called active. The entries come from a sample that favours actives as a whole. A number with no mark means an inactive call. No stated cut-off is given here; in the data, active means inhibition above about 30%; inconclusive means no clear call, values can overlap the other calls; inactive means below that.
# Target: N-formyl peptide receptor 2 (Homo sapiens) (UniProt P25090)
# Assay: small molecules displacing FPRL1 fluorescent ligand – cell-based, FPR counter-screen, flow cytometry, primary screen (AID 441);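 further: 0% = buffer alone and 100% = receptor blocker peptide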
# Settings: FPRL1-expressing cells, fluorescent ligand binding inhibition, active compounds read high, concentration not given here
# Chain of N-formyl peptide receptor 2 (Homo sapiens) (P25090 whole entry, looked up): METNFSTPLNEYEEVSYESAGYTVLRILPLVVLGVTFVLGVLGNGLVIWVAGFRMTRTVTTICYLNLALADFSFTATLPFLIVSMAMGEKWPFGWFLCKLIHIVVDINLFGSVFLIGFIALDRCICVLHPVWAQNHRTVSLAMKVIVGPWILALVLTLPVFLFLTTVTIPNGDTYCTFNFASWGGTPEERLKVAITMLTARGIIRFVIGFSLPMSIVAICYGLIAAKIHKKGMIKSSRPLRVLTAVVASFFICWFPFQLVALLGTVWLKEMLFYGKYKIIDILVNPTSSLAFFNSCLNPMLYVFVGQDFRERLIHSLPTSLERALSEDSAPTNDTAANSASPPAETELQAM
row,SMILES,inhibition
1,CCOc1ccc(OCC)c(NC(=O)CN(C)S(=O)(=O)c2cccc3nsnc23)c1,-4.8%
2,COc1cccc(NC(=O)C2CCCN2C(=O)OCc2ccccc2)c1 (stereo unspecified),0.3%
3,COC(=O)C1=C(C)Nc2ncnn2C1c1ccco1 (stereo unspecified),0.6%
4,CCCNC(=O)C1CC(=O)N(c2ccc(OCC(=O)Nc3cccc(C)c3C)cc2)C1 (stereo unspecified),-4.6%
5,O=C1NC(c2ccncc2)Nc2sc3c(c21)CCCC3 (stereo unspecified),0.8%
6,CC1(C)Oc2ccc3ccc(=O)oc3c2/C(=C/NCCO)C1=O,-5.7%
7,COc1ccc(NC(C)=O)cc1NC(=O)CN1CCN(c2ccccn2)CC1,-0.9%
8,COc1ccc(CC(NC(C)=O)C(=O)NC2CCN(C(=O)Nc3ccc(C#N)cc3)CC2)cc1OC (stereo unspecified),17.9%
9,O=C1CC(c2cccc(F)c2)C2=C(CCCC2=O)N1 (stereo unspecified),4.1%
10,CCOC(=O)N1CCN(C(=O)c2cnc3n(c2=O)CCS3)CC1,-0.5%
11,O=C(NCc1cccs1)c1ccc2c(c1)ncn2C1CCCC1,2.8%
12,Cc1c2cnn(-c3ccccc3)c(=O)c2c(C)n1CCCC(=O)N1CCN(C)CC1,0%
13,Cc1cc(C)c2c(n1)nn1c(N3CCN(c4cccc(Cl)c4)CC3)cc(C)nc21,1.1%
14,COc1ccc(C(=O)Nc2nncs2)c(OC)c1,0%
15,c1ccc(Cc2nn3c(Cn4cnc5ccccc54)nnc3s2)cc1,4.2%
16,CCOc1ccccc1C1CC(c2ccccc2)Nc2nc(N)nn21 (stereo unspecified),0.2%
17,COc1cccc(-c2nc3n(n2)C(c2ccccc2Cl)C(C(N)=O)=C(C)N3)c1 (stereo unspecified),-2.8%
18,O=C(CN1C(=O)CCS(=O)(=O)c2ccccc21)NCc1ccc(F)cc1,1.5%
19,CCN1C(=O)/C(=C2/Sc3ccccc3N2CCCS(=O)(=O)O)SC1=S,5.6%
20,CC(C)COC(=O)C1C2C=CC3(CN(C(C)c4ccc(Br)cc4)C(=O)C13)O2 (stereo unspecified),17.2%
21,O=C(Cc1nn[nH]n1)NCCC1=CCCCC1,3.2%

row,SMILES,inhibition
1,Cn1c(=O)[nH]c(=O)c2c1nc(CN(Cc1ccccc1)Cc1ccccc1)n2CCN1CCOCC1,-0.1%
2,Cc1ccc(S(=O)(=O)N2C3C=CC(C3)C2C(=O)O)cc1 (stereo unspecified),0.9%
3,O=C(Nc1cccnc1)c1ccc2c(c1)OCO2,-0.1%
4,CCOC(=O)N1CCC(Nc2c(NCCN3CCN(c4cccc(Cl)c4)CC3)c(=O)c2=O)CC1,8%
5,Cc1cc(=O)n2nc(N3CCCC(C(=O)NCCC4=CCCCC4)C3)sc2n1 (stereo unspecified),3%
6,COCCCN1C(=O)C(=O)/C(=C(/O)c2ccc3c(c2)CC(C)O3)C1c1cccnc1 (stereo unspecified),28.3%
7,COC(=O)C1=C(C)OC(N)=C(C#N)C1c1cc(OC)ccc1OC (stereo unspecified),5.9%
8,Cc1c(NC(=O)C(C)OC(=O)c2cc3c4ccccc4n(C)c3s2)c(=O)n(-c2ccccc2)n1C (stereo unspecified),0.1%
9,CC(=O)c1c(C)[nH]c(C(=O)NCCCN2CCCC2)c1C,2.2%
10,NC(=O)CCCC1=NS(=O)(=O)c2ccccc2N1,-3.9%
11,CCCS(=O)(=O)Nc1c(C(=O)O)[nH]c2ccccc12,2.1%
12,O=C(c1ccccc1)c1cccn1CC(=O)N1CCN(c2ccc(F)cc2)CC1,14.7%
13,CC1Cc2nc(SCC(=O)Nc3ccccc3F)n(C)c(=O)c2S1 (stereo unspecified),-4.6%
14,Brc1cnc(N2CCCC2)nc1N1CCCCC1,0.1%
15,c1ccc(CCn2nnnc2CN2CCN(C3CCCC3)CC2)cc1,-2.3%
16,COc1ccc(-c2nnc(SCC(=O)NC3CCCCC3)o2)cc1OC,2.7%
17,CCOc1ccc(C2C(C(=O)NC)=C(C)Nc3nc4ccccc4n32)cc1OC (stereo unspecified),-2.9%
18,COc1cccc(OCC(O)CN2CCN(CCO)CC2)c1 (stereo unspecified),2.6%
19,COc1ccc(Cc2nnc(NC(=O)Cc3cccs3)s2)cc1,-1.5%
20,CCOC(=O)c1oc2ccccc2c1NC(=O)c1cccs1,-9.1%
21,CCOc1ccc(OCC)c(NC(=O)C2CCN(S(=O)(=O)c3c(C)noc3C)CC2)c1,30.8% (active)

row,SMILES,inhibition
1,COc1ccc(C2/C(=C(/O)c3ccccc3)C(=O)C(=O)N2c2ncccn2)cc1OC (stereo unspecified),-2.7%
2,Cc1ccc(-c2nc(CS(=O)CC(=O)NC3CCCC3)c(C)o2)cc1 (stereo unspecified),1.4%
3,Cc1ccc(Nc2cc(=O)n(C3CCCCC3)c(=O)[nH]2)cc1C,-0.5%
4,C/C(=N\O)C1(C)N(O)C(C)(C)C(c2ccc(Br)cc2)=[N+]1[O-] (stereo unspecified),1.1%
5,Cc1cccc(C2c3c(n(C)c(=O)n(C)c3=O)N=C3c4ccccc4C(=O)C32)c1 (stereo unspecified),-4.5%
6,COc1ccc(CCNC(=O)c2ccc3c(c2)NC(=O)C(N2CCOCC2)S3)cc1OC (stereo unspecified),0.3%
7,CCCS(=O)(=O)N1CCCC(C(=O)NCCN2CCCCC2C)C1 (stereo unspecified),3.4%
8,Cn1c(C(=O)N2CCC(C(N)=O)CC2)cc2c(=O)n(C)c3ccccc3c21,-1.2%
9,O=C(CN1CCN(c2ccccc2F)CC1)c1ccc2c(c1)OCO2,-9.1%
10,CC(=O)Nc1cc(C(=O)O)ccc1S(=O)(=O)c1ccc(Cl)cc1,-2.1%
11,COc1ccc(CCNC(=O)c2cc(-c3ccc4c(c3)OCO4)on2)cc1OC,-0.8%
12,COc1ccc(NC(=O)C2CCCN(S(=O)(=O)c3cccc4cccnc34)C2)cc1 (stereo unspecified),-6%
13,CCN(CC)CCNC(=O)C1c2ccccc2C(=O)N(C)C1c1cn(C)c2ccccc12 (stereo unspecified),9.3%
14,Cn1c(=O)cc(SCC(=O)N2CCN(C(=O)c3ccco3)CC2)c2ccccc21,-1.6%
15,CCOc1ccc2c(=O)c(-c3ccc4c(c3)OCCCO4)c(C)oc2c1,-9.1%
16,COC(=O)c1cn(C)c2ccc(S(=O)(=O)N3CC(C)CC(C)C3)cc2c1=O (stereo unspecified),8.5%
17,O=C(CC1Oc2ccccc2NC1=O)NCCCN1CCN(Cc2ccccc2)CC1 (stereo unspecified),-1.8%
18,COc1ccc(-c2ccc(Nc3ccc(S(=O)(=O)N4CCCC4)cc3)nn2)cc1OC,2.7%
19,CCOC(=O)c1ccc2[nH]c(C)c(CN3CCN(C)CC3)c(=O)c2c1,-3.9%

# Reference: PubChem BioAssay AID441 (NMMLSC, 2006)
